From PMC7862700, “An all-to-all approach to the identification of sequence-specific readers for epigenetic DNA modifications on cytosine” come the findings set out here.

Holding throughout (assay): DAPPL (digital affinity profiling via proximity ligation, sequencing); 10 mM Tris-HCl pH 7.5, 50 mM NaCl, 1 mM DTT, 4% glycerol, room temperature, 30 min; GST-TFs on glutathione beads, 16-mer random dsDNA library, 0.1% formaldehyde crosslink after washing; high values mean tight binding
Conditions in all cases: protein: recombinant; tags: N-terminal GST; dsDNA, one strand shown

The target in one assay is T1, FLI1 (Homo sapiens, UniProt Q01543 1-452).
T1 sequence: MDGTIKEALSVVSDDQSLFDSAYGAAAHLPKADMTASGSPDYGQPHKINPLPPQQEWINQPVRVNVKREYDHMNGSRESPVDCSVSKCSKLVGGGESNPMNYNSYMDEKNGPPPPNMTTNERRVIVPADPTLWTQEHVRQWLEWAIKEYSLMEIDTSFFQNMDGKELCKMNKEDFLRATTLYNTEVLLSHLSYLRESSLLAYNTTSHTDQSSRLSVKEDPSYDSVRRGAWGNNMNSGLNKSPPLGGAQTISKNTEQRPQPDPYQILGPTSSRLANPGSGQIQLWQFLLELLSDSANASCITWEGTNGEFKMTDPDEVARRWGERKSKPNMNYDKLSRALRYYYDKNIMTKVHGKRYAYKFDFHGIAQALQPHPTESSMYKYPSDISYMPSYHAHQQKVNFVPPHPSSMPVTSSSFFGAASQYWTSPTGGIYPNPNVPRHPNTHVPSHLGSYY
Put shortly: (§1)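 Pools of DNA-barcoded human transcription factors, expressed in yeast as GST fusions on glutathione beads and combined with a tag-only sample, were incubated with 200 nmole of a 16-mer random double-stranded DNA library. Incubation took 30 min at room temperature in Tris/NaCl/DTT/glycerol buffer and was followed by washing, 0.1% formaldehyde crosslinking, proximity ligation (BsaI/T4 ligase, 1 h, 37 °C), PCR amplification and sequencing on an Illumina NextSeq500. Binding signal is the ratio of a hexamer's read frequency for a factor to its frequency for the tag-only sample.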

Another assay addresses T2, ELK1 (Homo sapiens, UniProt P19419 1-428).
T2 sequence: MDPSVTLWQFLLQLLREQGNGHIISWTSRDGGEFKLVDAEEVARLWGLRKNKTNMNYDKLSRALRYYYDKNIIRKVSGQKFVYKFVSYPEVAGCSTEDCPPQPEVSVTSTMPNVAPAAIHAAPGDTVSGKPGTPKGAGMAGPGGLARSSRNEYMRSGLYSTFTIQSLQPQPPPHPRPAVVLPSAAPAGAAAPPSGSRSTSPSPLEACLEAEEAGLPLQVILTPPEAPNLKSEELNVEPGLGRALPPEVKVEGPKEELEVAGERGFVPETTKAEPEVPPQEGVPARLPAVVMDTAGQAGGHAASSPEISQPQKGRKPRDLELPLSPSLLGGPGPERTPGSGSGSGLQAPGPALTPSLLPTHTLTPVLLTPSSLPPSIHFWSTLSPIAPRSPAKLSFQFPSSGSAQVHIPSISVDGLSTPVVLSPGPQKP
Put shortly:
as §1

In the next assay the target is T3, GABPA (Homo sapiens, UniProt Q06546 1-454).
T3 sequence: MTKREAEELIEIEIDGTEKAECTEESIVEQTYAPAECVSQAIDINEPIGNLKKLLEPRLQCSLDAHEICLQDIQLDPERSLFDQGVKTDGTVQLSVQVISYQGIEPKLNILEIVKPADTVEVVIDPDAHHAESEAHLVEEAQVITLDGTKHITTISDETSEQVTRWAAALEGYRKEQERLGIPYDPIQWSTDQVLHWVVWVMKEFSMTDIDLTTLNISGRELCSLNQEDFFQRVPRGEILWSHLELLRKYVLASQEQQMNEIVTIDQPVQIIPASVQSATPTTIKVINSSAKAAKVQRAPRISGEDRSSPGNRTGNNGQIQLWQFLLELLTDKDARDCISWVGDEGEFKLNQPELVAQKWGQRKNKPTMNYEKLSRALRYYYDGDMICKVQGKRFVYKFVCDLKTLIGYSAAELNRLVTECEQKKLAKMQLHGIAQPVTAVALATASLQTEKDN
Summed up:
as §1

The next assay has as its target T4, ERG (Homo sapiens, UniProt P11308 1-479).
T4 sequence: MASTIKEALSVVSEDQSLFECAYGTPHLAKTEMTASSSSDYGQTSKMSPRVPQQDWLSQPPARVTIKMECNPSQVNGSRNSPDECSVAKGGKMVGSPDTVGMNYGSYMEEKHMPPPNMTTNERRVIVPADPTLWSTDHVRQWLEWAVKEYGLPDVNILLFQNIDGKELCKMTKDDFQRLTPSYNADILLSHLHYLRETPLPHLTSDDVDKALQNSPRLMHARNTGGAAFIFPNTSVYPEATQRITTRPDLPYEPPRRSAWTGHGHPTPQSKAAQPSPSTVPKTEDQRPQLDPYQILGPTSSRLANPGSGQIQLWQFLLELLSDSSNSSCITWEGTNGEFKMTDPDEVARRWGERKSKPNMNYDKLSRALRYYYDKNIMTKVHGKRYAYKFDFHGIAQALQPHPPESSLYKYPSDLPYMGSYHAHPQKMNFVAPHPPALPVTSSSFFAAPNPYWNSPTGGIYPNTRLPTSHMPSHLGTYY
Summed up: as §1

The target in the next assay is ELF1 (Homo sapiens, UniProt P32519 1-619). Put shortly: as §1
ELF1, sequence (P32519 whole entry): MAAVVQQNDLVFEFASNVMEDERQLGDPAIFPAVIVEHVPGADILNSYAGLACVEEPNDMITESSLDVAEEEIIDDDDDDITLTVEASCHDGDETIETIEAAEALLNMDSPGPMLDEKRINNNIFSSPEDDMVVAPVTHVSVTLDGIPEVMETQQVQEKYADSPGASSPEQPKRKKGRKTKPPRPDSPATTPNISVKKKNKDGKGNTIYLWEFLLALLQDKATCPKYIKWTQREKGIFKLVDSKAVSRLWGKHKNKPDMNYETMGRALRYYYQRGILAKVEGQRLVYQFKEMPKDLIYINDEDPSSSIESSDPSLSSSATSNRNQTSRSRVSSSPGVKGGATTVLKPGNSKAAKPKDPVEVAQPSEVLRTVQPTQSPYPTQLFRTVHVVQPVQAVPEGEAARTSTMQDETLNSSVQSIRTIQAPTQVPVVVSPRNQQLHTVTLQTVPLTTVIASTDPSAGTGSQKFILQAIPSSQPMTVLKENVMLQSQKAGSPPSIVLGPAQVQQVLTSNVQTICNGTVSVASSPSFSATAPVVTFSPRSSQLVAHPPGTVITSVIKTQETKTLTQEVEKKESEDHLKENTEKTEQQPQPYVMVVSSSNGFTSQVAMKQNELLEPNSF
A further assay addresses T5, EHF (Homo sapiens, UniProt Q9NZC4 1-300).
T5 sequence: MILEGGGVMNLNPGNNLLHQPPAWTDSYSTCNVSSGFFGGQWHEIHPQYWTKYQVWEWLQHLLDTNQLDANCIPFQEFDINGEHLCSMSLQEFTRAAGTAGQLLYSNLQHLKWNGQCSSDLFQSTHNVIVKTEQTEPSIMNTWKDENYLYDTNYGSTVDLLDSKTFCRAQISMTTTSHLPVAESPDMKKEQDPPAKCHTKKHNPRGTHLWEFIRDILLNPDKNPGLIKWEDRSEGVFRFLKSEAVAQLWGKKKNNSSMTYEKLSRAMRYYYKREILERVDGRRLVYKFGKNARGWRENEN
Summed up: as §1

Another assay concerns the target SPI1 (Homo sapiens, UniProt P17947 1-270). Summed up:
as §1

The target of another assay is SPIB (Homo sapiens, UniProt Q01892 1-262). Summed up:
as §1

A further assay deals with T6, ELK3 (Homo sapiens, UniProt P41970 1-407).
T6 sequence: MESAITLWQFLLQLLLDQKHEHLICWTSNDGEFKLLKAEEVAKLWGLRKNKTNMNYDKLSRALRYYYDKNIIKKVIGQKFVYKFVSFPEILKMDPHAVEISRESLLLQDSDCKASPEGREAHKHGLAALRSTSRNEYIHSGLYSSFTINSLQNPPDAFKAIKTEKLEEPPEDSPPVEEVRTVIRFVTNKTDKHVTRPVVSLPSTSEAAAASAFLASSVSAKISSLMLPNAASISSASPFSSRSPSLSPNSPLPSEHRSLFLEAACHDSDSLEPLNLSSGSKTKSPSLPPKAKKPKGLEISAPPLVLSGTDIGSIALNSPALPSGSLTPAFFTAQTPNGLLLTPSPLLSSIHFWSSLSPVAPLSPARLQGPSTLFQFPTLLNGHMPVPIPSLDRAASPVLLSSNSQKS
Summed up:
as §1

SPIB, sequence (Q01892 whole entry): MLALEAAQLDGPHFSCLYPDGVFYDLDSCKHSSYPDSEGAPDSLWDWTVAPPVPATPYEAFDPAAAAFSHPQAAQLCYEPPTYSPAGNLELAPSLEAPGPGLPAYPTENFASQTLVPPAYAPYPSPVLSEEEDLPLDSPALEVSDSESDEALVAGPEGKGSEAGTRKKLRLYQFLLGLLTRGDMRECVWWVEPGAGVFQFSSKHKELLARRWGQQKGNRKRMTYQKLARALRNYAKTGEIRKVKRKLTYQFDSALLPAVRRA

In the case of GCACCC, the binding signal was 1.21 fold enrichment (6-mer frequency, TF over GST control) with FLI1; 1.25 fold enrichment (6-mer frequency, TF over GST control) with ELK1; 1.25 fold enrichment (6-mer frequency, TF over GST control) in the assay with GABPA; 1.17 fold enrichment (6-mer frequency, TF over GST control) with ERG; 1.16 fold enrichment (6-mer frequency, TF over GST control) with ELF1; 1.01 fold enrichment (6-mer frequency, TF over GST control) with EHF. The binding signal with SPI1 is 1.18 fold enrichment (6-mer frequency, TF over GST control); in the assay with SPIB, 1.2 fold enrichment (6-mer frequency, TF over GST control); with ELK3 it was 1.14 fold enrichment (6-mer frequency, TF over GST control).

Consider AACAGC, for which the binding signal with FLI1 was 1.1 fold enrichment (6-mer frequency, TF over GST control); with ELK1, 1.1 fold enrichment (6-mer frequency, TF over GST control); in the assay with GABPA, 1.17 fold enrichment (6-mer frequency, TF over GST control); with ERG it was 1.13 fold enrichment (6-mer frequency, TF over GST control); with ELF1, 1.12 fold enrichment (6-mer frequency, TF over GST control); with EHF, 1.16 fold enrichment (6-mer frequency, TF over GST control). Further, the binding signal with SPI1 is 1.11 fold enrichment (6-mer frequency, TF over GST control); in the assay with SPIB it was 1.13 fold enrichment (6-mer frequency, TF over GST control); with ELK3, 1.17 fold enrichment (6-mer frequency, TF over GST control).

TCCCGA: the binding signal with FLI1 is 1.39 fold enrichment (6-mer frequency, TF over GST control); with ELK1, 1.23 fold enrichment (6-mer frequency, TF over GST control); in the assay with GABPA, 1.47 fold enrichment (6-mer frequency, TF over GST control); in the assay with ERG, 1.27 fold enrichment (6-mer frequency, TF over GST control); with ELF1, 1.31 fold enrichment (6-mer frequency, TF over GST control); with EHF, 1.36 fold enrichment (6-mer frequency, TF over GST control). Moreover, the binding signal in the assay with SPI1 is 1.37 fold enrichment (6-mer frequency, TF over GST control); with SPIB, 1.41 fold enrichment (6-mer frequency, TF over GST control); with ELK3, 1.35 fold enrichment (6-mer frequency, TF over GST control).

Consider AATTTT, for which the binding signal with FLI1 is 1.24 fold enrichment (6-mer frequency, TF over GST control); in the assay with ELK1 it was 1.26 fold enrichment (6-mer frequency, TF over GST control); with GABPA it was 1.27 fold enrichment (6-mer frequency, TF over GST control); with ERG it was 1.21 fold enrichment (6-mer frequency, TF over GST control); in the assay with ELF1, 1.22 fold enrichment (6-mer frequency, TF over GST control); with EHF it was 1.3 fold enrichment (6-mer frequency, TF over GST control). The binding signal was 1.3 fold enrichment (6-mer frequency, TF over GST control) with SPI1; 1.26 fold enrichment (6-mer frequency, TF over GST control) with SPIB; 1.19 fold enrichment (6-mer frequency, TF over GST control) in the assay with ELK3.

For the sequence TACGCC, the binding signal was 1.39 fold enrichment (6-mer frequency, TF over GST control) with FLI1; 1.22 fold enrichment (6-mer frequency, TF over GST control) with ELK1; 1.3 fold enrichment (6-mer frequency, TF over GST control) with GABPA; 1.16 fold enrichment (6-mer frequency, TF over GST control) in the assay with ERG; 1.28 fold enrichment (6-mer frequency, TF over GST control) in the assay with ELF1; 1.18 fold enrichment (6-mer frequency, TF over GST control) with EHF. Moreover, the binding signal with SPI1 was 1.18 fold enrichment (6-mer frequency, TF over GST control); with SPIB, 1.18 fold enrichment (6-mer frequency, TF over GST control); with ELK3, 1.23 fold enrichment (6-mer frequency, TF over GST control).

With TGCCGC, the binding signal is 1.33 fold enrichment (6-mer frequency, TF over GST control) in the assay with FLI1; 1.3 fold enrichment (6-mer frequency, TF over GST control) with ELK1; 1.33 fold enrichment (6-mer frequency, TF over GST control) with GABPA; 1.24 fold enrichment (6-mer frequency, TF over GST control) in the assay with ERG; 1.28 fold enrichment (6-mer frequency, TF over GST control) with ELF1; 1.28 fold enrichment (6-mer frequency, TF over GST control) with EHF. Also, the binding signal with SPI1 is 1.37 fold enrichment (6-mer frequency, TF over GST control); with SPIB, 1.36 fold enrichment (6-mer frequency, TF over GST control); with ELK3, 1.26 fold enrichment (6-mer frequency, TF over GST control).

For CTCCAG, the binding signal in the assay with FLI1 was 1.08 fold enrichment (6-mer frequency, TF over GST control); in the assay with ELK1, 1.12 fold enrichment (6-mer frequency, TF over GST control); in the assay with GABPA, 1.26 fold enrichment (6-mer frequency, TF over GST control); with ERG, 1.16 fold enrichment (6-mer frequency, TF over GST control); with ELF1, 1.19 fold enrichment (6-mer frequency, TF over GST control); with EHF it was 1.17 fold enrichment (6-mer frequency, TF over GST control). The binding signal with SPI1 is 1.21 fold enrichment (6-mer frequency, TF over GST control); with SPIB, 1.23 fold enrichment (6-mer frequency, TF over GST control); with ELK3, 1.29 fold enrichment (6-mer frequency, TF over GST control).

Take ACTTAG: the binding signal with FLI1 is 1.04 fold enrichment (6-mer frequency, TF over GST control); with ELK1, 1.06 fold enrichment (6-mer frequency, TF over GST control); in the assay with GABPA it was 1.11 fold enrichment (6-mer frequency, TF over GST control); with ERG, 1.09 fold enrichment (6-mer frequency, TF over GST control); in the assay with ELF1, 1.05 fold enrichment (6-mer frequency, TF over GST control); with EHF it was 1.11 fold enrichment (6-mer frequency, TF over GST control). Moreover, the binding signal in the assay with SPI1 was 1.05 fold enrichment (6-mer frequency, TF over GST control); with SPIB, 1.11 fold enrichment (6-mer frequency, TF over GST control); with ELK3, 1.17 fold enrichment (6-mer frequency, TF over GST control).
